A selection: hits, their analogues and other compounds. The true share with any hit is near 3.6%.
Rango-impB inh = inhibitors of Rango-importin beta complex formation. Potency, µM (highest dose often 92.2 µM), inactives show at the top dose inhibition of complex formation. Q14974. Rango CFP/YFP FRET sensor + importin beta, 45 min. 340,000 compounds, 0.031% hits; calls by dose curve;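 further: potency means the concentration at half of the fitted maximal effect; 0% = DMSO wells and 100% = buffer wells lacking importin beta; nearly all actives have a fitted effect of over 15% in size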
Target sequence (Q14974 whole entry, looked up): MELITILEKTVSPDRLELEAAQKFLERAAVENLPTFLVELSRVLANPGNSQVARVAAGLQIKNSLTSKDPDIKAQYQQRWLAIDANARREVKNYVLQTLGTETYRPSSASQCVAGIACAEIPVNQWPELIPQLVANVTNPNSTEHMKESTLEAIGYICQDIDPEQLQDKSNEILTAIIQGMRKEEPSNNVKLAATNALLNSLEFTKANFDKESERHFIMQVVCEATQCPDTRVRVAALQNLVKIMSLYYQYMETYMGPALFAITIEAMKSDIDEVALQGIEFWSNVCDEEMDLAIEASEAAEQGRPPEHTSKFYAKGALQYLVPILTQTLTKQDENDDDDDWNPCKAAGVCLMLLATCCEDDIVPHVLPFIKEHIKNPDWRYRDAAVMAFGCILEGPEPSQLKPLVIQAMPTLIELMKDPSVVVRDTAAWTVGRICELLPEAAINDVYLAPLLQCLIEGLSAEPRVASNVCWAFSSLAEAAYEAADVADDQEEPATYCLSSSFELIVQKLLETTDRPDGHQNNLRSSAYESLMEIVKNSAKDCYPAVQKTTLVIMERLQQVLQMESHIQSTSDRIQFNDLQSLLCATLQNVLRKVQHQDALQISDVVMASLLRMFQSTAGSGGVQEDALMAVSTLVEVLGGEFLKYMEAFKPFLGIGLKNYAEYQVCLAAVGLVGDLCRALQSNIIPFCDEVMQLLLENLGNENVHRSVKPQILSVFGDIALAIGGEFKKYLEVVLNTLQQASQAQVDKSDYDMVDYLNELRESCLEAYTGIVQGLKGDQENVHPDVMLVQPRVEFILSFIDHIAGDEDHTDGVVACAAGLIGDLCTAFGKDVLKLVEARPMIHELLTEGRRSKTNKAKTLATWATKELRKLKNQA
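FRET biosensor (snurportin 1 IBB flanked by EYFP and cerulean), 50 nM, with compound 5 min, then 0.125 microM importin beta in PBS, 1 mM DTT, 0.02% Tween-20, 0.1% BSA. CFP/YFP ratio read after 45 min at room temperature; pre-read flags interference.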
PLK1 PBD inh = PLK1 (human) polo-box domain binding inhibition; Potency, µM, without a hit: max response, negative = inhibition, hits mostly inhibitors; AID 720504; Plk1 PBD binding of FITC phosphopeptide, fluorescence polarization; 360,000 compounds, 2.8% hits; further: potency means the concentration at half of the fitted maximal effect; series mostly up to about 57 µM; on the % scale 0 is the no-effect control and ±100 the full control effect; nearly all actives have a fitted effect of over 65% in size
GCN5L2 inh = inhibitors of human GCN5L2 histone acetyltransferase. GCN5L2 HAT assay, ThioGlo1 CoA-SH fluorescence. Potency, µM (highest dose often 58.9 µM), for the others: at the top dose activity change, negative = inhibition, most hits filed as inhibitors. 390,000 compounds, 0.21% hits; further: potency means the concentration at half of the fitted maximal effect; on the % scale 0 is the no-effect control and ±100 the full control effect
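Fluorescence readout, Ex340nm/Em540nm: ThioGlo1 (50uM final) reacts with free CoA thiol released as 20nM GCN5L2 acetylates H3(1-25) peptide (75uM) using acetyl-CoA (70uM). Compound and enzyme sat 15 min beforehand; 20 min room-temperature reaction.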
Rango dissoc inh = inhibition of RanGTP-driven Rango-importin beta dissociation | O95149+P62826 | Biochemical FRET Rango-importin beta, RanGTP-induced dissociation | Potency, µM (titrated, usually from 46.1 µM), inactives show top-dose activity change, negative = inhibition | 340,000 compounds, 0.071% hits; calls by dose curve; further: potency means the concentration at half of the fitted maximal effect; % of control where 0% means no effect; nearly all actives have a fitted effect of over 45% in size
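Rango (0.1 uM)–importin beta (0.25 uM) complex; RanGTP-RCC1 trigger; 45 min RT; CFP/YFP FRET read.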
VDR inh = vitamin D3 receptor (human) inhibition; VDR-SRC2-3 peptide fluorescence polarization, 2 h; Potency, µM, inactives show max response, negative = inhibition, usual class: inhibitors; 400,000 compounds, 0.93% hits; AID 504847; further: potency means the concentration at half of the fitted maximal effect; on the % scale 0 is the no-effect control and ±100 the full control effect
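Compounds are added to VDR with labelled SRC2-3 coactivator peptide and held 2 h at room temperature. Inhibition of the VDR–peptide interaction is then read as a change in fluorescence polarization.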
PI5P4K alpha inh = PI5P4K alpha (human) kinase inhibition. PI5P4Kalpha enzyme, ADP-Glo luminescence, 60 min; active compounds read low. max response, %. AID 652105. P48426. 330,000 compounds, 1.2% hits; active means max response of -50% or lower; inconclusive means between -30% and -50%; inactive means -30% or higher; further: value at the top dose of about 77 µM; on the % scale 0 is the no-effect control and ±100 the full control effect
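PI5P4Kalpha ADP-Glo assay; 5 microM ATP final; 60 min RT reaction; HEPES pH 7.4/EGTA/CHAPS, 5% DMSO; controls lacking substrate or enzyme; luminescent end-point.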
Active calls of the source: *; ? = inconclusive; . = no result shown; [ ] = another dose, or the depositor's remark. Unless noted, the call rests on the fitted dose curve; in most records, active means well fitted curve in the direction sought with a large enough effect; inconclusive means small, poorly fitted or top-dose-only effect, or another doubt; inactive means no such curve, though single readings can be large; an effect the other way counts as inactive or inconclusive.

SMILES | Rango-impB inh | PLK1 PBD inh | GCN5L2 inh | Rango dissoc inh | VDR inh | PI5P4K alpha inh
O=C(COc1ccccc1Cl)Nc1ccc(C(=O)O)cc1NC(=O)COc1ccccc1Cl | 1% | -19% | 2% | 13% | 3% | -64*
CCCc1c(C(=O)OCC)sc(N)c1C#N | 3% | 19µM* | 1% | -3% | -11% | -15
CCC1(C)Cc2c(sc(NC(=S)NC(=O)c3ccccc3)c2C#N)CO1 (stereo unspecified) | -1% | 13µM* | -1% | -9% | -16% | ?
Cc1ccc(-c2nn(CCC(=O)O)cc2/C=C\C(=O)c2ccc(Br)cc2)cc1 | 1% | 38µM* | 3% | -7% | 35µM* | -23
CC1=C(C(=O)NC2CCCCC2C)C2(CCC(C)CC2)OC1=O (stereo unspecified) | 4% | -5% | 1% | 17% | -15% | 7
CCc1nnc2c(Nc3cc(OC)c(Cl)cc3OC)nc3ccccc3n12 | . | . | -2% | . | 3% | .
CCOC(=O)c1ccc(NC(=O)Cn2nc(C)c3nn(-c4ccc(Cl)cc4)c(C)c3c2=O)cc1 | . | . | -10% | . | 16% | .
Clc1ccc(-n2c(Cc3ccccc3)nnc2SCc2nc(-c3cccs3)no2)cc1 | . | . | -3% | . | 20% | .
Cc1cc(C)n2c(SCC(=O)Nc3ccccc3)nnc2n1 | 6% | -16% | -14% | 10% | -12% | 0
COc1ccc(C(=O)OCC(=O)Nc2ncc([N+](=O)[O-])s2)cc1OC | -3% | 9.5µM* | ? | -1% | ? | -77*
CCc1ccc(C(=O)CSc2nc(-c3ccccc3)nc3c2CCCC3)cc1 | . | . | -7% | . | -3% | .
CCOC(=O)c1csc(NC(=O)CSc2nnc(C3CC3)n2C)n1 | -1% | 27µM* | -11% | -16% | -19% | -15
O=[N+]([O-])c1ccc(/C=N/NC(=S)Nc2ccccc2F)o1 | 0% | ? | -2% | 5% | -14% | -61*
CCc1ccc(CNc2ccc(O)cc2)cc1 | 0% | 30µM* | -20% | -3% | 22µM* | -54*
O=C(OCC(=O)N(C1CCCCC1)C1CCCCC1)c1ccncc1 | 0% | 21µM* | 2% | -10% | -19% | 2
S=c1ccss1 | . | . | 25µM* | . | 20µM* | .
O=C(NC1CC(=O)N(c2ccc(Cl)cc2)C1)c1cccs1 (stereo unspecified) | . | . | 3% | . | -3% | .
COc1ccc(CCNc2nc3cc(OC)c(OC)cc3c3nc(-c4cccnc4)nn23)cc1OC | . | . | -1% | . | 3% | .
CC12C(=O)N(c3ccccn3)C(=O)C1C1C=CC2C1 (stereo unspecified) | 0% | 30µM* | -3% | 40% | ? | 1
Cc1cc(C)c(Cn2c3ccccc3c3cnn(CC(=O)NCCc4ccccc4)c(=O)c32)c(C)c1 | . | . | -8% | . | 13% | .
CCn1nc(C)cc1C(=O)Sc1ccc(C)cc1 | -2% | -25% | -1% | 1% | -14% | 1
CCOc1ccc(NC2=C(Cl)C(=O)N(Cc3ccccc3)C2=O)cc1 | 2% | -11% | 12% | 21% | -8% | .
O=S(=O)(c1ccc(NC(=S)NC2CC2)cc1)N1CCOCC1 | -4% | ? | -4% | -7% | -5% | 2
O=C(O)c1ccc(S(=O)(=O)N[C@H](Cc2ccc(C(F)(F)F)cc2)C(=O)O)cc1 | . | . | 3% | . | . | .
COc1cc([N+](=O)[O-])cc(/C=N/NC(=O)c2cc(-c3ccccc3)nc3ccccc23)c1O | ? | 2% | -21% | 1% | -15% | -57*
SMILES | Rango-impB inh | PLK1 PBD inh | GCN5L2 inh | Rango dissoc inh | VDR inh | PI5P4K alpha inh
Cc1oc2ccc(O)c(CN3CCCC3)c2c1C(=O)Nc1cccc(Cl)c1C | . | . | -2% | . | 9% | .
COc1ccc(Nc2nc3ccccc3nc2NS(=O)(=O)c2ccc(Cl)cc2)cc1OC | . | . | -3% | . | -8% | .
O=C1CN(S(=O)(=O)c2ccccc2Cl)CCN1 | -1% | 15µM* | -3% | 17% | -14% | 3
N#Cc1cnc(Sc2ccccc2)nc1 | -1% | 30µM* | -8% | -3% | ? | -10
Cc1c(C(=O)OCCOC(C)C)[nH]c2c1C(=O)CC(c1ccco1)C2 (stereo unspecified) | 3% | -22% | -8% | -3% | -4% | ?
Cc1cccc(C(=O)NC(=S)Nc2ccc(S(=O)(=O)N3CCN(C)CC3)cc2)c1 | 5% | 21µM* | 0% | -8% | -5% | -10
CC(C)Cc1c2c([nH]c(=S)c1C#N)CCCC2 | -1% | 27µM* | 2% | -7% | ? | ?
Cc1cccc(NC(=O)C(=O)NCC(c2cccnc2)N2CCOCC2)c1 (stereo unspecified) | . | . | -1% | . | 3% | .
CSc1nc(-c2ccco2)nn1S(=O)(=O)c1ccccc1 | . | . | 4% | . | . | .
O=C1CCCC/C1=C\Nc1ccc(S(=O)(=O)Nc2cnc3ccccc3n2)cc1 | ? | 12% | 22µM* | ? | -15% | -5
Cc1ccc(NC(=O)COC(=O)c2nn(-c3ccc(Cl)cc3)cc2O)cc1 | -3% | 0% | -4% | -3% | -13% | -6
COc1cc(C2c3c(-c4ccccc4O)n[nH]c3C(=O)N2Cc2ccco2)ccc1OCC(C)C (stereo unspecified) | . | . | -17% | . | 9% | .
O=[N+]([O-])c1cc(S(=O)(=O)Nc2ccccc2)ccc1N1CCN(c2ccc(O)cc2)CC1 | -1% | 5% | -1% | ? | -7% | 3
C/C(=N\O)C(=O)NCC1CCNCC1 | -4% | 27µM* | 2% | 9% | 5% | -18
CCCSC1=N/C(=C\c2ccc([N+](=O)[O-])o2)C(=O)S1 | 3% | 7.5µM* | ? | 3% | 79µM* | -70*
CCCNC(=O)CN1C(=O)NC(Cc2c[nH]c3ccccc23)C1=O (stereo unspecified) | 0% | 27µM* | 1% | 1% | ? | -8
COc1ccccc1-c1ccc2ncnc(N(C)Cc3ccco3)c2c1 | . | . | 1% | . | 45µM* | .
CCCCn1c(-c2cc(Cl)ccc2OC)n[nH]c1=S | 3% | -20% | . | 9% | 7% | .
c1ccc(-c2cccc(N3CCC4(CCNCC4)CC3)c2)cc1 | . | . | -18% | . | 89µM* | .
COC(=O)N1CCC2(CCCN(c3cccc(-c4ccccc4)c3)C2)CC1 | . | . | -7% | . | ? | .
